# High-throughput results (PubChem BioAssay)
# Rows were chosen to be rich in hits. Some 11% of all compounds tested hit in one or more screens of this group.
# MCF10A rerep: A quantitative high throughput screen for small molecules that induce DNA re-replication in MCF 10a normal breast cells. 350,000 tested, 2.9% active. Potency, µM (top dose mostly 46.1 µM), hits mostly activators. MCF 10A DNA re-replication, Hoechst nuclear intensity, 48 h. AID 624296, 2012; also: nearly all actives have a fitted effect of over 50% in size
# RORg inh: qHTS for inhibitors of ROR gamma transcriptional activity. 310,000 tested, 5.4% active. Drosophila S2 Gal4-RORgamma UAS-luciferase reporter, 20 h. Nuclear receptor ROR-gamma (Mus musculus), P51450. Potency, µM (doses to about 53.6 µM), usual class: inhibitors; also: nearly all actives have a fitted effect of over 60% in size
# Target sequence (P51450 whole entry, looked up, the tested form may be a part): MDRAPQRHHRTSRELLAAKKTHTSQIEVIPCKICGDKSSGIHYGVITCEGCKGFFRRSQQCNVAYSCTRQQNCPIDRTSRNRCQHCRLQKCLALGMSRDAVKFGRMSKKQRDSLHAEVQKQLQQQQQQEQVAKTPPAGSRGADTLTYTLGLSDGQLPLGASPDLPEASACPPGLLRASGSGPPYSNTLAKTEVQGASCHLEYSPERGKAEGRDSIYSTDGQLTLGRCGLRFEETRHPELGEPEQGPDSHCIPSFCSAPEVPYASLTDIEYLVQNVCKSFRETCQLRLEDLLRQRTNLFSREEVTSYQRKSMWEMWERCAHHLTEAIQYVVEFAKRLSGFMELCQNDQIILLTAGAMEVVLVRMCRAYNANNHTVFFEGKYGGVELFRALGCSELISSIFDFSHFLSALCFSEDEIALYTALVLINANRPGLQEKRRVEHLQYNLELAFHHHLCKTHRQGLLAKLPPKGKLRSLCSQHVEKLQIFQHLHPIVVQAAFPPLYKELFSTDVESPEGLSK
#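 Read-out: Photinus luciferase luminescence; inhibitors lower reporter signal. Insect Schneider cells with Gal4-ROR gamma fusion under metallothionein promoter, UAS reporter; 700 uM final copper sulfate induction, 20 hr, ambient temperature.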
# SW480 rerep: A quantitative high throughput screen for small molecules that induce DNA re-replication in SW480 colon adenocarcinoma cells; AID 624297, 2012; 340,000 tested, 1.8% active; Potency, µM (highest dose often 46.1 µM), actives largely listed as activators; SW480 DNA re-replication, Hoechst DNA content imaging, 48 h; also: nearly all actives have a fitted effect of over 55% in size
#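 Quantitative HTS format with DMSO vehicle controls; 48 hr drug incubation at 37 C, then 40 min Hoechst staining and scanning imager measurement at 405 nm excitation.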
# Gal4-VP16 FLuc: VP16 counterscreen qHTS for inhibitors of ROR gamma transcriptional activity; Drosophila S2 Gal4-VP16 UAS-luciferase, luminescence, 20 h; Potency, µM (top dose mostly 53.6 µM), usual class: inhibitors; 310,000 tested, 3.5% active;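 also: Gal4-VP16 expression switched on by copper sulfate through the metallothionein promoter; nearly all actives have a fitted effect of over 50% in size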
# IL1B secr inh: qHTS for Inhibitors of Inflammasome Signaling: IL-1-beta AlphaLISA Primary Screen | THP-1 LPS/ATP IL-1B secretion, AlphaLISA, 16 h; stronger effect = lower value | activity change, % at 57.5 µM | 360,000 tested, 4.7% active; in the data active = activity change below about -50%; inconclusive = mostly about -30% to -49%
#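 THP-1 cells pretreated 1 hr with compounds (up to 57.5 uM final), then stimulated with LPS (250 ng/mL final) plus ATP (1.25 mM final); secreted IL-1B measured by AlphaLISA after 16 hr, decreased signal indicating inhibition.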
# A number is an active result; . = inactive; ? = inconclusive; / = no result shown; [ ] = remark or other dose. Unless noted, calls follow the shape of the dose curve; as a rule, active = well fitted curve in the direction sought with a large enough effect; inconclusive = small, poorly fitted or top-dose-only effect, or another doubt; inactive = no such curve, though single readings can be large; an effect the other way counts as inactive or inconclusive.
SMILES,MCF10A rerep,RORg inh,SW480 rerep,Gal4-VP16 FLuc,IL1B secr inh
CC(C)CCCC(C)NC(C)C (configuration not stated),.,.,.,.,/
CCOC(=O)CC1(C)Oc2ccccc2N1S(=O)(=O)c1ccc(C)cc1 (configuration not stated),/,/,/,/,.
CC(C)c1nc2ccc(Br)cn2c1NC1CCCC1,.,7.1µM,.,?,.
CC(=O)Nc1ccc(S(=O)(=O)Nc2cccc(-c3csc(C)n3)c2)cc1,.,?,.,.,.
CCCCOc1ccc(CSCCN)cc1Cl,?,1.3µM,.,2µM,-83
O=C(Nc1nnc(C2CC2)s1)C1Cc2ccccc2CN1S(=O)(=O)c1ccccc1F (configuration not stated),.,8.91µM,?,?,.
C=CCC1(CC=C)CCCN1C(=O)c1cc(COc2ccc(F)c(F)c2)on1,.,.,.,?,.
CN(CC(=O)Nc1ccc(Cl)c(C(F)(F)F)c1)C(=O)c1cccs1,.,/,.,/,?
Cc1ccccc1C(=O)NC(=S)Nc1ccc(S(=O)(=O)N(C)c2ccccc2)cc1,.,11µM,.,?,.
Cc1ccc(C2NC(=O)NC3=C2CCc2ccccc23)cc1 (configuration not stated),.,.,.,.,.
Nc1nc(-c2ccc(-c3ccccc3)cc2)cs1,.,?,.,22.4µM,.
CCCCCc1cc(=O)oc2c(C(CCN3CCCCC3)c3ccc(OC)cc3)c(OC)cc(OC)c12 (configuration not stated),.,?,?,?,?
O=C1C(=O)c2ccccc2C(O)=C1C1CCC(c2ccc(Cl)cc2)CC1 (configuration not stated),0.033µM,13µM,.,5µM,.
CCOC(=O)[C@H]1[C@H]2COc3ccc(Br)cc3[C@@H]2N2C(=O)c3c(C)cc(C)cc3NC(=O)[C@@]12C,?,/,.,/,?
Cc1ccc(Sc2ccc(CN3CCCC3)cc2[N+](=O)[O-])cc1,.,.,.,.,.
OC(COc1ccc(F)cc1Cl)CN1CCC(Cc2ccccc2)CC1 (configuration not stated),.,.,?,.,-61.2
Cc1c(CN2CCC(C(=O)Nc3cccc(-c4cccc(Cl)c4)c3)CC2)cnn1C,.,.,.,.,.
CCN1CCN(CCCN(Cc2ccco2)C(=S)Nc2ccc(Cl)cc2)CC1,.,.,.,.,.
CC12CC(c3ccccc3O1)N(C(=O)c1ccco1)C(=S)N2c1ccc(F)cc1 (configuration not stated),12µM,10µM,.,?,.
CC(C)N1C(=S)N(Cc2ccco2)C(=O)C1CC(=O)Nc1ccccc1 (configuration not stated),.,18µM,.,.,.
COc1ccc(-n2c(CCc3ccccc3)nnc2SCC(=O)NCc2ccccc2)cc1,.,?,.,?,-52
CC1CCN(S(=O)(=O)c2ccc3c(c2)C(Cl)(Cl)C(=O)N3)CC1,/,/,/,/,.
Cc1ccc(C)c(S(=O)(=O)N2CCN(C(=O)c3ccccc3Cc3ccccc3)CC2)c1,.,/,.,/,-58.8
Cc1cc([N+](=O)[O-])cc(/C=N/n2c(C)nc3ccccc3c2=O)c1O,16µM,13µM,?,.,.
Cc1cccc(N2CCN(Cc3ccoc3)CC2)c1C,21µM,.,?,.,.
SMILES,MCF10A rerep,RORg inh,SW480 rerep,Gal4-VP16 FLuc,IL1B secr inh
COc1cc2oc(=O)cc(-c3ccc(-c4sccc4C=O)cc3)c2c(OC)c1OC,/,.,/,.,/
CCCCNC(=S)Nc1ccc2nc(N3CCN(CC)CC3)cc(C)c2c1,?,.,?,.,?
Cc1ccc(S(=O)(=O)N2CCN(C(=O)COC(=O)CCOc3ccc(C(C)(C)C)cc3)CC2)cc1,.,/,18µM,/,.
O=C(NNC(=O)c1ccc([N+](=O)[O-])o1)c1ccccc1,?,11.2µM,?,17.8µM,.
COc1ccc(/C=C/C(=O)Nc2ccncc2)cc1OC,?,.,?,.,.
COc1cccc(NC(=S)NCc2ccncc2)c1,.,.,.,.,.
CC(C)Cc1c2c([nH]c(=S)c1C#N)CCCC2,.,6.3µM,13µM,?,.
O=C(Nc1nc2ccccc2s1)c1cc(-c2ccccc2)nn1-c1ccccc1,?,10µM,.,?,.
CSc1nc2ccc(NC(=O)c3c(-c4ccccc4)noc3C)cc2s1,.,.,.,.,-65
Cc1ccc(CNc2nc(C)cs2)cc1,.,?,?,.,-58
Cc1nnc(-c2ccccc2)c(=O)n1/N=C/c1c(O)ccc2ccccc12,.,?,6.5µM,18µM,.
CC(=O)Nc1ccc(NC(=O)C(C)OC(=O)/C=C/c2cn(-c3ccccc3)nc2-c2cccnc2)cc1 (configuration not stated),?,13µM,.,?,?
Cn1c(=O)c2c(nc(CN3CCc4ccccc4C3)n2Cc2ccccc2F)n(C)c1=O,?,.,?,.,-63
CCN1C(=O)C(CC(=O)Nc2ccc(OC)cc2)N(CCc2ccccc2F)C1=S (configuration not stated),?,?,.,.,.
COc1ccc(C(=O)Nc2ccc3nc(N4CCN(C)CC4)cc(C)c3c2)c(OC)c1,.,?,.,.,-86
FC(F)c1nc2ccccc2[nH]1,.,.,.,.,.
CCOc1cc(CNCCc2ccc(S(N)(=O)=O)cc2)ccc1OCc1ccccc1,20.6µM,.,?,.,-53.9
CC(NCc1cccc(OCc2ccccc2)c1)C(O)c1ccccc1 (configuration not stated),.,?,?,.,?
CC(C)C[C@H](NC(=O)[C@H](CO)NC(=O)CNC(=O)[C@H](CCCCN)NC(=O)[C@H](CCCN=C(N)N)NC(=O)[C@H](C)NC(=O)[C@H](Cc1ccccc1)NC(=O)[C@@H](N)CCCN=C(N)N)C(=O)N[C@@H](CCCN=C(N)N)C(=O)N[C@@H](CCC(N)=O)C(=O)N[C@@H](CCCCN)C(=O)N[C@@H](CC(N)=O)C(=O)N[C@H](C(=O)O)C(C)C,/,.,/,.,/
CC1CCN(S(=O)(=O)c2ccc(C(=O)Nc3nnc(-c4ccco4)o3)cc2)CC1,?,0.35µM,?,0.5µM,.
CCNC(=S)Nc1cc(OCC)c(NC(=O)c2ccco2)cc1OCC,.,16µM,.,?,.
C=C(C)CC1(c2ccccc2)Oc2ccccc2-c2nc3cc(Cl)c(Cl)cc3nc21 (configuration not stated),/,.[10 µM],/,.[10 µM],/
COc1ccc(NS(=O)(=O)c2ccc3nc(COc4ccc5ccccc5c4)[nH]c3c2)cc1,.,.,?,.,-67.3
O=C(c1cccs1)N1CCN(c2nc3ccccc3s2)CC1,.,?,.,.,.
NC(=S)N/N=C/c1ccccc1O,.,3.5µM,.,6.3µM,.
O=C1C(=O)c2ccccc2C(O)=C1c1ccccc1F,.,.,.,1.26µM,.
CCCCNC(=O)c1nc(C2CCN(S(=O)(=O)c3cccc(C(F)(F)F)c3)CC2)oc1-c1ccccc1,/,/,/,/,.
O=C(NNS(=O)(=O)c1ccccc1)C1CCCCC1,.,.,.,.,.
CCOC(=O)C1=C(C)NC(=O)NC1c1ccc(-c2ccc(Cl)cc2)o1 (configuration not stated),?,.,.,.,?
